# Screening data: PubChem BioAssay, several laboratories
# LGR2 inh: inhibitors of bursicon-induced LGR2 CRE-luciferase signal, primary screen, cell-based, HEK293, CRE-luciferase reporter, bursicon stimulation. bursicon-stimulated, 4 h. AID 720647, 2013. inhibition, % at 9.99 µM. Drosophila bursicon receptor LGR2 (rickets). 380,000 tested, 0.35% active;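 active means drop in luminescence signal, shown as inhibition above about 50% in the replicate tests, limit read from the data, passing the limit was not always enough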;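 further: agonist challenge used bursicon conditioned medium at about half maximal strength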
# TROY signal inh: inhibitors of TROY-driven NF-kB signaling, primary screen, Q293 LMP1-TROYcd cells, NF-kB luciferase, uHTS | 360,000 tested, 0.98% active | inhibition, % at 10 µM | Q293 LMP1-TROYcd NF-kB luciferase reporter, 4 h | AID 1347056, 2019;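 active means compounds whose plate-normalised and pattern-corrected inhibition of the luciferase reporter signal at the single screening dose is 50% or more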
# HSP90 inh: HSP90 inhibitors, primary screen, cell lysate, luminescence; Heat shock protein HSP 90 (rabbit reticulocyte lysate; luciferase refolding); Rabbit reticulocyte lysate, luciferase refolding luminescence, 3 h; inhibition, % at 5.6 µM; 290,000 tested, 0.91% active; AID 1789, 2009;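 active means inhibition above the screen-wide mean plus 3 SD, computed separately per campaign, cut at about 16% in these data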;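 further: inhibitors lower the luminescence because luciferase stays unfolded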
# TWEAK-Fn14 inh: inhibitors of TWEAK-Fn14 signaling, primary screen, luciferase reporter cells, uHTS | 360,000 tested, 2% active | inhibition, % at 10 µM | TWEAK-stimulated Fn14 reporter cells, luciferase luminescence, 8 h; in the data active means inhibition above about 50%
# A number is an active result; 0 = inactive; - = no result shown. Hits are enriched below; roughly 2.2% of the tested compounds scored in any of these assays.
SMILES,LGR2 inh,TROY signal inh,HSP90 inh,TWEAK-Fn14 inh
O=C(c1noc2c1CCCC2)N1CCCC(N2CCN(c3ccccc3F)CC2)C1 (stereo unspecified),-,0,0,0
COc1ccc(-c2cc3ccc(OC)cc3cn2)cc1,67,0,-,86
CC(=O)Oc1ccc(OC(C)=O)c(SCCCCCCl)c1,0,0,0,76
COc1cc(/C=C2/CCc3ccccc3C2=O)cc(OC)c1OC,0,0,0,0
Cc1ccccc1-c1cnc2c(c1)C(=O)N([C@H](C)CO)C[C@H](C)[C@@H](CN(C)C(=O)CC1CC1)O2,0,-,-,-
O=c1cc(CSc2nnc(-c3cccs3)n2Cc2ccccc2)nc2sc3ccccc3n12,-,0,0,53
CCN(CC(=O)Nc1ccc(NC(C)=O)cc1)C(=O)c1ccc(COc2ccc(C(C)(C)C)cc2)cc1,0,0,-,53
Cn1c(=O)c2c(nc(Oc3ccc4ccccc4c3)n2C)n(C)c1=O,0,0,0,51
Cc1cc(C(=O)COC(=O)Cc2n[nH]c(=O)c3ccccc23)c(C)n1-c1ccc2c(c1)OCCO2,-,0,0,68.3
O=[N+]([O-])c1cc(Cl)ccc1Sc1ccccn1,-,0,0,0
N#CC1C(=O)c2ccccc2C1c1ccccc1 (stereo unspecified),0,52,-,0
Cc1cccc(S(=O)(=O)N2CC[C@@H]3[C@H]2c2cc(C#Cc4cccnc4)ccc2N[C@@H]3CO)c1,0,-,-,-
NS(=O)(=O)c1ccc(N2N=C(c3ccccc3)CC2c2ccccc2Br)cc1 (stereo unspecified),0,0,-,0
COc1cc(CC(=O)Nc2nc(-c3ccccc3)c(C(C)=O)s2)cc(OC)c1OC,0,0,0,0
CC(C)(C)OC(=O)N(Cc1ccccc1)Cc1ccc(OCc2cccc(NC(=O)C3CC3)c2)cc1,0,0,-,57
Fc1ccc(CNC(=S)NCc2ccccc2)cc1,0,0,0,0
CCCCCCCc1ccc(-c2ccc(O)cc2)nc1,0,0,0,0
CCC(C(=O)NC(C)CCc1ccccc1)n1nc(C)n2c(cc3occc32)c1=O (stereo unspecified),-,0,0,100
O=C(/C=C/c1cccc([N+](=O)[O-])c1)n1cnc2ccccc21,0,0,0,102.6
O=c1[nH]c(-c2ccccc2)cnc1-c1ccccc1,0,0,-,73
Cc1c(C(c2ccccc2O)c2c(C)n(C)n(-c3ccccc3)c2=O)c(=O)n(-c2ccccc2)n1C,0,0,0,0
O=C(CN1CCCCC1)N1c2ccccc2Oc2ccccc21,-,0,0,0
Cn1ccnc1SCC(=O)NC12CC3CC(CC(C3)C1)C2,-,0,0,0
Cc1cc2cc3c(cc2nc1SCC(=O)N1CCCC1)OCCO3,0,0,0,0
C[C@@H]1CN([C@H](C)CO)S(=O)(=O)c2ccc(-c3ccccc3)cc2O[C@@H]1CN(C)C(=O)Cc1ccccc1,0,-,-,-
SMILES,LGR2 inh,TROY signal inh,HSP90 inh,TWEAK-Fn14 inh
C[C@H]1CN([C@@H](C)CO)S(=O)(=O)c2ccc(C#Cc3ccccc3)cc2O[C@H]1CN(C)C(=O)CN(C)C,0,-,-,-
COc1cccc(-c2ccc3c(c2)[C@@H]2[C@@H](CCN2S(=O)(=O)c2ccccc2F)[C@H](CO)N3C)c1,0,-,-,-
COc1ccc(NC(=O)Nc2ccc3c(c2)C(=O)N([C@H](C)CO)C[C@H](C)[C@@H](CN(C)S(=O)(=O)c2ccc(C)cc2)OCCCC[C@@H](C)O3)cc1,0,-,-,-
Cc1ccc(C(C(=O)NCc2ccccc2)N(Cc2cccs2)C(=O)c2ccc3c(c2)OCCO3)cc1 (stereo unspecified),0,0,0,54.3
Cc1c(C(c2cc3c(cc2Br)OCO3)c2c(C)n(C)n(-c3ccccc3)c2=O)c(=O)n(-c2ccccc2)n1C,0,0,0,64
C=CCNc1nc(Nc2ccc(-c3nc4ccccc4o3)cc2)nc(N2CCOCC2)n1,0,58.2,0,53.5
CO[C@H]1CN(C)C(=O)c2cc(NC(=O)Nc3ccccc3F)ccc2OC[C@H](C)NC[C@H]1C,0,-,-,-
CN1C(=O)c2cc(NC(=O)C3CCOCC3)ccc2OC[C@@H]2O[C@@H](CC(=O)NC3CCCC3)CC[C@H]21,0,-,-,-
Cc1cc2c(c(/C=C/C(=O)c3ccccc3)c1)OC1(C=C2)Oc2ccccc2C(=O)N1C (stereo unspecified),50.2,0,0,69.0
COCC(=O)Nc1nc2ccc(C)cc2s1,-,0,17,0
CC(=O)Nc1ccccc1C(=O)C(=O)Nc1cccc(C(=O)NC2CC2)c1,0,0,0,0
COC(=O)c1nn(-c2ccc3c(c2)OCO3)cc1O,-,0,0,0
CN1C(=O)NC(NC(=O)c2ccco2)(C(F)(F)F)C1=O (stereo unspecified),-,0,0,0
O=[N+]([O-])c1c(Nc2ccccc2O)cc(Cl)c2nonc12,0,64,0,0
O=C(Nc1cccc(C(F)(F)F)c1)Oc1ccc(Cl)c2cccnc12,0,0,0,74
CCOC(=O)c1c(NC(=O)/C=C\C(=O)O)sc(C)c1-c1ccccc1,0,0,0,0
Cc1nc(SCC(=O)Nc2ccc(S(=O)(=O)N3CCOCC3)cc2)c2c(C)c(C)sc2n1,0,51,-,0
COc1ccc(C(=O)Nc2ccccc2C(=O)Nc2ccc(C(=O)O)cc2)cc1,0,0,0,81.4
COc1cc(OC)c(OC)cc1/C=N/Nc1nc2ccccc2[nH]1,0,0,0,0
CCN1C(c2ccccc2)C(C)C(=O)C(C)C1c1ccccc1 (stereo unspecified),-,-,0,83
C[C@H]1CN([C@@H](C)CO)C(=O)c2cc(C#Cc3cccc(F)c3)cnc2O[C@H]1CN(C)C(=O)C1CCOCC1,0,-,-,-
Cc1ccc(C(=O)OC2OC(=O)C(Cl)=C2N2CCOCC2)cc1 (stereo unspecified),0,0,0,58
C[C@H](CO)N1C[C@H](C)[C@H](CN(C)Cc2ccc(C(F)(F)F)cc2)OCCCC[C@H](C)Oc2ccc(NS(=O)(=O)c3ccc(F)cc3)cc2C1=O,0,-,-,-
CCN(CC)S(=O)(=O)c1ccc(Cl)c(NC(=S)NC(=O)C2CCCC2)c1,0,55,-,56
Cc1ccc(S(=O)(=O)Nc2ccc3c(c2)C(=O)N([C@H](C)CO)C[C@@H](C)[C@H](CN(C)C(=O)NC2CCCCC2)OCCCC[C@@H](C)O3)cc1,0,-,-,-
O=c1c2[nH]c3cccc(Cl)c3c2ncn1CC1CCCO1 (stereo unspecified),0,77,0,87
O=C(Nc1nnc(-c2cccs2)o1)c1cccc(C(F)(F)F)c1,0,0,0,101
CO[C@@H]1CN(C)C(=O)c2ccc(NS(C)(=O)=O)cc2OC[C@@H](C)N(C(=O)C2CCCC2)C[C@@H]1C,0,-,-,-
Cc1ccc(S(=O)(=O)c2c(N)n(CCC(C)C)c3nc4ccccc4nc23)cc1,-,73,0,0
O=C(O)CCSc1ncnc2sc(-c3ccccc3)cc12,0,63,0,86
